Data: PubChem BioAssay
For some of these results: Results with a measured potency or affinity are listed apart. Active and inactive are the calls of the source. Unless noted, how the calls were made is not given here.

Assays:
[1] = antimalarial activity against Dd2 strain (AID 2302;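 active means growth inhibition above 50% at the single 2 µM test dose, taken to imply half-maximal potency below 2 µM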;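 further: 0% = DMSO untreated growth and 100% = chloroquine plus artemisinin killed control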); settings: P. falciparum Dd2 in RBCs, LDH growth readout, 72 h; at 2 µM; active compounds read high
[2] = human hepatoma cell viability loss – ATP luminescence, cytotoxicity control for P. falciparum antimalarial project, primary screen (AID 2303;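 active means inhibition above 50%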;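 further: 0% = DMSO wells and 100% = digitonin-killed cells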); settings: HepG2 viability, 24-48 h, at 10 µM, active compounds read high
[3] = target: L-lactate dehydrogenase (Plasmodium falciparum (isolate CDC / Honduras)) (UniProt Q27743); experiment: PfLDH activity inhibition – cell lysate, 3D7 strain, counter-screen for P. falciparum growth inhibition project (AID 2304);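 further: 0% = vehicle and 100% = reference inhibitor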; settings: P. falciparum 3D7 crude extract, LDH APAD/NBT absorbance; at 2 µM; active compounds read high
[4] = inhibition of 3D7 malaria parasite growth – strain 3D7 (AID 2306);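 further: 0% = DMSO wells and 100% = chloroquine plus artemisinin control wells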; settings: P. falciparum 3D7 erythrocytic growth, LDH absorbance, 72 h; at 2 µM; active compounds read high
[5] = target: Calcium-dependent protein kinase 1 (Plasmodium falciparum (isolate 3D7)) (UniProt P62344); experiment: PfCDPK1 kinase inhibitors, biochemical, TCAMS library (AID 1159585; cut-off not given, nearly all actives have IC50 up to about 0.98 µM;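 further: inhibitors leave more ATP so luminescence rises with inhibition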); settings: recombinant PfCDPK1, Kinase-Glo ATP depletion luminescence
[6] = target: Plasmodium falciparum protein kinase 6 (PK6, PF3D7_1337100) (UniProt Q8IDW1); experiment: PfPK6 kinase inhibitors, biochemical, TCAMS library (AID 1159586); settings: recombinant PfPK6, Kinase-Glo ATP depletion luminescence
[7] = target: Protein kinase 7 (PK7), Plasmodium falciparum 3D7 (PF3D7_0213400) (UniProt Q7YTF7); experiment: inhibition of Plasmodium PK7 catalytic activity – biochemical, TCAMS antimalarial set, Kinase-Glo luminescence (AID 1159587); settings: recombinant PfPK7, Kinase-Glo ATP depletion luminescence
[8] = target: Calcium-dependent protein kinase 4 (Plasmodium falciparum (isolate 3D7)) (UniProt Q8IBS5); experiment: PfCDPK4 kinase inhibitors, biochemical, TCAMS library (AID 1159588; cut-off not given, nearly all actives have IC50 up to about 0.91 µM); settings: recombinant PfCDPK4, Kinase-Glo ATP depletion luminescence
Calcium-dependent protein kinase 4 (Plasmodium falciparum (isolate 3D7)), sequence (Q8IBS5 whole entry, looked up): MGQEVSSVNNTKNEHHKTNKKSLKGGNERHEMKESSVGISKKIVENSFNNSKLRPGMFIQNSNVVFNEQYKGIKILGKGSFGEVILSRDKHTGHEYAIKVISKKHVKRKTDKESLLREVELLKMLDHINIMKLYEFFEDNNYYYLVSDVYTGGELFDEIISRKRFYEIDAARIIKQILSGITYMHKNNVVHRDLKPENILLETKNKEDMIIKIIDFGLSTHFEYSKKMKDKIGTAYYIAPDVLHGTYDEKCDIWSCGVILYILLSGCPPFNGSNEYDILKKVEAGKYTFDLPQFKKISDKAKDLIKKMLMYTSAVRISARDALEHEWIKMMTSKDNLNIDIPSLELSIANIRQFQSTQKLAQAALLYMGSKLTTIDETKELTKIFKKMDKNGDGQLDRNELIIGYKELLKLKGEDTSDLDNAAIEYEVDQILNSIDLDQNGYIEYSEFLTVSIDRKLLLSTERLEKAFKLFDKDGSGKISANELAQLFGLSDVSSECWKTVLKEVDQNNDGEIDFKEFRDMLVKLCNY

Plasmodium falciparum protein kinase 6 (PK6, PF3D7_1337100), sequence (Q8IDW1 1-305): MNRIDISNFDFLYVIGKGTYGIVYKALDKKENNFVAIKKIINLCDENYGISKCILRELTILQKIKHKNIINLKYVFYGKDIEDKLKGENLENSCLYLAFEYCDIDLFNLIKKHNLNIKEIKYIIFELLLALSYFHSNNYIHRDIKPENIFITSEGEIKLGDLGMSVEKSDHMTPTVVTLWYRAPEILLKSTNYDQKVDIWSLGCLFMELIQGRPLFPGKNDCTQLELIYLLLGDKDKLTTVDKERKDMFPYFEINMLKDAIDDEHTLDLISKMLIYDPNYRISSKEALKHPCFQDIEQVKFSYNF
Protein kinase 7 (PK7), Plasmodium falciparum 3D7 (PF3D7_0213400), sequence (Q7YTF7 1-343): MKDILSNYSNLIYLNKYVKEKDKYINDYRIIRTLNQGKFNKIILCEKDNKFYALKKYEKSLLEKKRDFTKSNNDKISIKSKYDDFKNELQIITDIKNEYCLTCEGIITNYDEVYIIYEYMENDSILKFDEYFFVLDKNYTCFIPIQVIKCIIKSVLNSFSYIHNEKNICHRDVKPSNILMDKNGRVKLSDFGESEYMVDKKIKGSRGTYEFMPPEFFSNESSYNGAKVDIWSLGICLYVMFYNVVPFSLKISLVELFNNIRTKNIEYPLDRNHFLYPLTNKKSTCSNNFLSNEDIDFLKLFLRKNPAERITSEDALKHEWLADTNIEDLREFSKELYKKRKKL
L-lactate dehydrogenase (Plasmodium falciparum (isolate CDC / Honduras)), sequence (Q27743 whole entry, looked up): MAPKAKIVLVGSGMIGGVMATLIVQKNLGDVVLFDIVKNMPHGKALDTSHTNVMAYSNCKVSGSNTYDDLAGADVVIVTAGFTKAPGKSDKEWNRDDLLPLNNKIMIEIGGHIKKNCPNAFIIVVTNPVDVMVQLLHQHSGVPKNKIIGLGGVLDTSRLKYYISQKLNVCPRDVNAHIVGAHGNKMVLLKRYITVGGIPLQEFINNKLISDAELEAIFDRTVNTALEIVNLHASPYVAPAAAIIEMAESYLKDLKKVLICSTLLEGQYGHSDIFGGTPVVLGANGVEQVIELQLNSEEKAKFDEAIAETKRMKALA
Calcium-dependent protein kinase 1 (Plasmodium falciparum (isolate 3D7)), sequence (P62344 whole entry, looked up): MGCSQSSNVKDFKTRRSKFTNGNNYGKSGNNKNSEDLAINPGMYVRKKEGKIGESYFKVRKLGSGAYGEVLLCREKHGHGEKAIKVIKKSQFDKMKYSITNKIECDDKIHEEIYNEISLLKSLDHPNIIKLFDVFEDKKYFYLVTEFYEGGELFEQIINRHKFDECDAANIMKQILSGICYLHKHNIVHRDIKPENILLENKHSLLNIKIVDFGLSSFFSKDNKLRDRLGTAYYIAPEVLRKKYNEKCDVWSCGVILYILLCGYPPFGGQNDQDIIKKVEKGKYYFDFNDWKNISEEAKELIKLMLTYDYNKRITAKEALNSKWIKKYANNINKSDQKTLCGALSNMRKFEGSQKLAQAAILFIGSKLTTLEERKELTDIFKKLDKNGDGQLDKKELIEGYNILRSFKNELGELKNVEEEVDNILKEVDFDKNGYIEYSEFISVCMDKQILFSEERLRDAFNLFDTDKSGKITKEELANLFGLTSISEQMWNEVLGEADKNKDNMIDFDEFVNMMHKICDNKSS

CC(C)(C)c1ccc(OCCCON2C(N)=NC(N)=NC2(C)C)c(C(C)(C)C)c1
active: growth inhibition [1] 97% | inhibition [2] 64% | growth inhibition [4] 93%
inactive: inhibition [3] 2% | outcome [5] | outcome [6] | outcome [7] | outcome [8]

C#CCOc1ccc(N2C(N)=NC(N)=NC2(C)C)cc1
inactive: growth inhibition [1] -3% | inhibition [2] 43% | inhibition [3] 6% | outcome [5] | outcome [6] | outcome [7] | outcome [8]
active: growth inhibition [4] 94%

NC(=NCCc1ccc(Cl)cc1)c1ccc(Cl)c(Cl)c1
inactive: growth inhibition [1] 42% | inhibition [2] 43% | inhibition [3] -1% | outcome [5] | outcome [6] | outcome [7] | outcome [8]
active: growth inhibition [4] 100%

Cc1cc(S(=O)(=O)N2CCCCC(c3ccc(C(F)(F)F)cc3)=N2)c(Cl)cc1Cl
inactive: inhibition [2] 17% | inhibition [3] 0% | outcome [5] | outcome [6] | outcome [7] | outcome [8]
active: growth inhibition [1] 97% | growth inhibition [4] 97%

c1ccc(Oc2ccc(Nc3ccnc4cc(-c5ccc(CNCCN6CCOCC6)o5)ccc34)cc2)nc1
inactive: inhibition [2] -7% | inhibition [3] -2% | outcome [5] | outcome [6] | outcome [7] | outcome [8]
active: growth inhibition [1] 100% | growth inhibition [4] 101%

O=C(N[C@@H](CC1CCCCC1)C(=O)NCCc1ccc(Cl)c(Cl)c1)c1ccc(O)c(-c2ccc(Cl)c(Cl)c2)c1
active: growth inhibition [1] 99% | growth inhibition [4] 100%
inactive: inhibition [2] -11% | inhibition [3] -2% | outcome [5] | outcome [6] | outcome [7] | outcome [8]

O=S(=O)(Nc1ccc2nccc(N3CCNCC3)c2c1)c1ccc(-c2ccccc2)cc1
active: growth inhibition [4] 101%
inactive: growth inhibition [1] -1% | inhibition [2] -3% | inhibition [3] -2% | outcome [5] | outcome [6] | outcome [7] | outcome [8]

Cc1ccc(NC(=O)c2ccc(C(=O)NC3CCN(CC4CCCCC4)CC3)cc2)cc1
inactive: growth inhibition [1] 0% | inhibition [2] 36% | inhibition [3] -6% | outcome [5] | outcome [6] | outcome [7] | outcome [8]
active: growth inhibition [4] 93%

OCC1CCN(Cc2cccc(-c3ccc(-c4nc5ccc(F)cc5[nH]4)cc3)c2)CC1
active: growth inhibition [1] 86% | growth inhibition [4] 101%
inactive: inhibition [2] 11% | inhibition [3] 4% | outcome [5] | outcome [6] | outcome [7] | outcome [8]

Cc1cnc(NCC2CCCCC2)nc1N[C@@H](CC(C)C)C(=O)Nc1ccccc1
active: growth inhibition [1] 55% | growth inhibition [4] 96%
inactive: inhibition [2] 12% | inhibition [3] -2% | outcome [5] | outcome [6] | outcome [7] | outcome [8]

COc1ccc(NC(=O)[C@H](CC(C)C)Nc2cc(C)nc(NCC3CCCCC3)n2)cc1
active: growth inhibition [1] 92% | growth inhibition [4] 101%
inactive: inhibition [2] 7% | inhibition [3] 2% | outcome [5] | outcome [6] | outcome [7] | outcome [8]

CCCCc1cc(NCc2ccncc2)nc(Nc2ccccc2)n1
active: growth inhibition [4] 96%
inactive: growth inhibition [1] 4% | inhibition [2] -5% | inhibition [3] -3% | outcome [5] | outcome [6] | outcome [7] | outcome [8]

N#Cc1ccc(-n2cc(C(=O)Nc3ccc4c(c3)CCN(C3CCC3)CC4)c(C(F)(F)F)n2)cc1
active: growth inhibition [1] 99% | growth inhibition [4] 102%
inactive: inhibition [2] 37% | inhibition [3] -2% | outcome [5] | outcome [6] | outcome [7] | outcome [8]

CCCCCCN1CCN(Cc2cccc(NC(=O)c3cc4ccccc4s3)c2)CC1
active: growth inhibition [1] 68% | growth inhibition [4] 93%
inactive: inhibition [2] 20% | inhibition [3] -1% | outcome [5] | outcome [6] | outcome [7] | outcome [8]

COc1ccc(NC(=O)NC2CCN(CCCCCNC(=O)/C=C/c3ccc(Cl)c(Cl)c3)CC2)cc1
inactive: growth inhibition [1] 1% | inhibition [2] 5% | inhibition [3] 0% | outcome [5] | outcome [6] | outcome [7] | outcome [8]
active: growth inhibition [4] 96%

O=C(Nc1ccc(Oc2ccccc2)cc1)N(Cc1ccc(-c2cccc(CN3CCNCC3)c2)cc1)C1CCN(Cc2ccccc2)CC1
inactive: inhibition [2] 10% | inhibition [3] -1% | outcome [5] | outcome [6] | outcome [7] | outcome [8]
active: growth inhibition [1] 53% | growth inhibition [4] 93%

CCNc1cc(C(=O)N[C@@H](Cc2ccccc2Cl)[C@H](O)CNC(C)CCCC(C)C)cc(N2CCCCS2(=O)=O)c1 (stereo partly drawn)
active: growth inhibition [1] 62% | growth inhibition [4] 97%
inactive: inhibition [2] 12% | inhibition [3] 2% | outcome [5] | outcome [6] | outcome [7] | outcome [8]

Oc1cccc2c1CC(NCc1ccccc1)CC2 (stereo not drawn)
active: growth inhibition [4] 90%
inactive: growth inhibition [1] 24% | inhibition [2] 4% | inhibition [3] 6% | outcome [5] | outcome [6] | outcome [7] | outcome [8]

O=C1C2=C(Nc3ccccc3SC2c2cccs2)c2ccccc21 (stereo not drawn)
inactive: inhibition [2] 8% | inhibition [3] 5% | outcome [5] | outcome [6] | outcome [7] | outcome [8]
active: growth inhibition [1] 93% | growth inhibition [4] 96%

Cc1cccc2[nH]c(-c3ccc(-c4cccc(CN5CCCC(O)C5)c4)s3)nc12 (stereo not drawn)
inactive: growth inhibition [1] 18% | inhibition [2] 13% | inhibition [3] 2% | outcome [5] | outcome [6] | outcome [7] | outcome [8]
active: growth inhibition [4] 95%

Oc1ccc2[nH]c(-c3cccc(F)c3)nc2c1CNCc1ccccc1
active: growth inhibition [1] 55% | growth inhibition [4] 92%
inactive: inhibition [2] 29% | inhibition [3] -2% | outcome [5] | outcome [6] | outcome [7] | outcome [8]

C=C(C)Cn1cc(C2CCN(CCCCNC(=O)c3sc(-c4ccc(Cl)cc4Cl)nc3CO)CC2)c2ccccc21
inactive: growth inhibition [1] 19% | inhibition [2] 22% | inhibition [3] 4% | outcome [5] | outcome [6] | outcome [7] | outcome [8]
active: growth inhibition [4] 82%

CN1CCC(c2c[nH]c3ccc(NC(=O)Nc4ccc(-c5ccncc5)cc4Cl)cc23)CC1
active: growth inhibition [4] 100%
inactive: growth inhibition [1] 7% | inhibition [2] 31% | inhibition [3] 7% | outcome [5] | outcome [6] | outcome [7] | outcome [8]

COc1cccc(NC(=O)Nc2ccc(-c3oc(C(=O)NCC(c4ccccc4)N(C)C)cc3-c3ccncc3)cc2)c1 (stereo not drawn)
active: growth inhibition [1] 99% | growth inhibition [4] 101%
inactive: inhibition [2] 6% | inhibition [3] 2% | outcome [5] | outcome [6] | outcome [7] | outcome [8]

Cn1nc(-c2ccc(NC(=O)Nc3cc(C(F)(F)F)ccc3F)cc2)c2cnc(NCCCCN3CCCC3)nc21
inactive: inhibition [3] -3% | outcome [5] | outcome [6] | outcome [7] | outcome [8]
active: growth inhibition [1] 74% | inhibition [2] 88% | growth inhibition [4] 98%

Nc1nc(N)c2c(Cc3ccc(Br)cc3)cccc2n1
inactive: growth inhibition [1] 20% | inhibition [2] 28% | inhibition [3] 0% | outcome [5] | outcome [6] | outcome [7] | outcome [8]
active: growth inhibition [4] 99%

Cn1cncc1C(=O)Nc1ccc(-c2cccc(-c3nc4ccc(C(F)(F)F)cc4[nH]3)c2)cc1
inactive: growth inhibition [1] 3% | inhibition [2] 34% | inhibition [3] 4% | outcome [5] | outcome [6] | outcome [7] | outcome [8]
active: growth inhibition [4] 100%

CC(=O)N1Cc2ccccc2C1=O
inactive: growth inhibition [1] -1% | inhibition [2] 10% | inhibition [3] -4% | outcome [5] | outcome [6] | outcome [7] | outcome [8]
active: growth inhibition [4] 97%

CC(Oc1ccc(Cl)cc1Cl)c1nc(-c2ccc(NC(=O)c3ccco3)cc2)no1 (stereo not drawn)
inactive: inhibition [2] 7% | inhibition [3] 0% | outcome [5] | outcome [6] | outcome [7] | outcome [8]
active: growth inhibition [1] 82% | growth inhibition [4] 92%

CCC(C)(C)c1ccc(Oc2ccc(NC(=O)Nc3ccc(Cl)c(Cl)c3)cc2)cc1
inactive: inhibition [2] 13% | inhibition [3] -1% | outcome [5] | outcome [6] | outcome [7] | outcome [8]
active: growth inhibition [1] 97% | growth inhibition [4] 98%

CCc1ccc(C2CCN(CCCCNC(=O)c3ccc(NC(=O)c4ccc(Cl)cc4)cc3)CC2)c(OCCO)c1
active: growth inhibition [1] 100% | inhibition [2] 94% | growth inhibition [4] 98%
inactive: inhibition [3] -3% | outcome [5] | outcome [6] | outcome [7] | outcome [8]

COc1ccc2nc(NC3=NC4(c5ccccc5)N=C(Nc5nc6ccc(OC)cc6[nH]5)NC4(c4ccccc4)N3)[nH]c2c1 (stereo not drawn)
active: growth inhibition [1] 85% | growth inhibition [4] 100%
inactive: inhibition [2] -5% | inhibition [3] -6% | outcome [5] | outcome [6] | outcome [7] | outcome [8]

NC(N)=NN=Cc1cc2ccccc2c2ccccc12
active: growth inhibition [1] 63% | growth inhibition [4] 100%
inactive: inhibition [2] 25% | inhibition [3] 4% | outcome [5] | outcome [6] | outcome [7] | outcome [8]

O=C(Nc1cccc(CN2CCN(Cc3cccc(O)c3)CC2)c1)c1ccc(Cl)c(Cl)c1
active: growth inhibition [4] 100%
inactive: growth inhibition [1] 35% | inhibition [2] 28% | inhibition [3] -1% | outcome [5] | outcome [6] | outcome [7] | outcome [8]

O=C(/C=C/c1ccc(C(F)(F)F)cc1)NCCCCCN1CCN(C(=O)Nc2ccc(Cl)cc2)CC1
inactive: growth inhibition [1] -4% | inhibition [2] 37% | inhibition [3] -8% | outcome [5] | outcome [6] | outcome [7] | outcome [8]
active: growth inhibition [4] 88%

CCOc1cccc(C2c3c(oc4ccccc4c3=O)C(=O)N2CCN(CC)CC)c1 (stereo not drawn)
inactive: inhibition [2] 5% | inhibition [3] -2% | outcome [5] | outcome [6] | outcome [7] | outcome [8]
active: growth inhibition [1] 66% | growth inhibition [4] 100%

CC=CCON1C(N)=NC(N)=NC1(C)C
inactive: growth inhibition [1] 1% | inhibition [3] 5% | outcome [5] | outcome [6] | outcome [7] | outcome [8]
active: inhibition [2] 57% | growth inhibition [4] 94%

Cc1cc(F)ccc1[C@H]1CNCCN1C(=O)N(C)C(C)(C)c1cc(C(F)(F)F)cc(C(F)(F)F)c1
active: growth inhibition [1] 100% | growth inhibition [4] 101%
inactive: inhibition [2] 24% | inhibition [3] -4% | outcome [5] | outcome [6] | outcome [7] | outcome [8]

CCOc1ccc(-c2nonc2NC(=O)c2cccs2)cc1OCC
inactive: inhibition [2] 6% | inhibition [3] 4% | outcome [5] | outcome [6] | outcome [7] | outcome [8]
active: growth inhibition [1] 100% | growth inhibition [4] 101%

O=C(NCCCN1CCN(c2cccc(Cl)c2)CC1)c1ccc(-c2nc3cc(Cl)c(Cl)cc3[nH]2)cc1
inactive: inhibition [2] 3% | inhibition [3] -1% | outcome [5] | outcome [6] | outcome [7] | outcome [8]
active: growth inhibition [1] 95% | growth inhibition [4] 98%

O=C(Nc1ccc([N+](=O)[O-])cc1Cl)c1cc(Br)cc(Cc2ccccc2)c1O
active: growth inhibition [1] 96% | inhibition [2] 75% | growth inhibition [4] 84%
inactive: inhibition [3] -1% | outcome [5] | outcome [6] | outcome [7] | outcome [8]
